PKD1 inh: inhibitors of human PKD1 kinase; 200,000 tested, 0.056% active; AID 797; inhibition, % (test concentration not listed); Q15139; PKD1 kinase fluorescence polarization assay
Target sequence (Q15139 whole entry, looked up): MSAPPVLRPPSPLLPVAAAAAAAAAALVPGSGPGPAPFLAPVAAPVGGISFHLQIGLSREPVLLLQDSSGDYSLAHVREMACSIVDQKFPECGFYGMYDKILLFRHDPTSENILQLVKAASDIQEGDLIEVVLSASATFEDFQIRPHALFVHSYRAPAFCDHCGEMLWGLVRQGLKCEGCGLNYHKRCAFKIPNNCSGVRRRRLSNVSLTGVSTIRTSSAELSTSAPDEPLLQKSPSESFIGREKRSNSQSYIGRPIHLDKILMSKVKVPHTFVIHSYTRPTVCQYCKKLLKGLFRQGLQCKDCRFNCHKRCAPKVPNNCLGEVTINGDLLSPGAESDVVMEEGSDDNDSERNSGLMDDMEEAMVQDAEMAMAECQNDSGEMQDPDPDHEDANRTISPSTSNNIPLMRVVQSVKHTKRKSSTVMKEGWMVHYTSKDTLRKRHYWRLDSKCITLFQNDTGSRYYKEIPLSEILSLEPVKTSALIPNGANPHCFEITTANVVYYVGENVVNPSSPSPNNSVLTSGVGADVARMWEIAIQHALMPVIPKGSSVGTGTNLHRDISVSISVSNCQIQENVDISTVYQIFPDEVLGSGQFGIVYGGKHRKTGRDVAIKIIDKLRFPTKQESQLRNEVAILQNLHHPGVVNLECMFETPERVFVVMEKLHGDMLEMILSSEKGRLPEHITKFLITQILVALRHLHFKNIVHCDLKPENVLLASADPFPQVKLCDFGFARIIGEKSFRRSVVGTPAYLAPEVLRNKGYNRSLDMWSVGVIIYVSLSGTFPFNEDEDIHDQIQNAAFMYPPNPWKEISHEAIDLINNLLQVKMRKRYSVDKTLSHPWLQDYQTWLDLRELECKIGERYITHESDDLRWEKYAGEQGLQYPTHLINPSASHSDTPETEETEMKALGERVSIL
GRK2 inh: blocks RNA aptamer binding to human GRK2. P25098. bead flow cytometry, FAM-aptamer displacement from GRK2. inhibition of aptamer binding, % at 10 µM. 330,000 tested, 0.59% active;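 active = inhibition of aptamer binding above 40%, roughly 3 SD of noise, on plates passing a quality check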;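 also: median bead fluorescence of bound FAM aptamer so fluorescent compounds give negative values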
LANA-H2B inh: blocks KSHV LANA binding to histone H2A/H2B; Q9QR71; inhibition, % (no concentration beside the values); 320,000 tested, 0.6% active; cell-free LANA-H2A/H2B peptide, fluorescence polarization; in the data active = inhibition mostly above about 10%, no sharp cut-off; inactive = mostly below about 6.7%
HDAC3 inhib: inhibitors of human histone deacetylase 3; O15379; recombinant HDAC3, fluorogenic peptide/trypsin coupled, fluorescence; inhibition, % at 8.3 µM; 320,000 tested, 0.15% active; AID 2718; in the data active = inhibition above about 26%, passing the limit was not always enough; inconclusive = no clear call, values can overlap the other calls
VLA-4 inh: inhibition in a human VLA-4 binding assay; P13612; VLA-4 expressing cells, ligand binding flow cytometry; inhibition, % (about 7 µM as worked out from the volumes in the protocol); 330,000 tested, 0.2% active; AID 2557
DSG3 Ab inh: blocks pemphigus antibody binding to human desmoglein-3. binding (percent of control), % at 10 µM. 310,000 tested, 0.48% active. DSG3-coupled beads, scFv-anti-DSG3-GFP binding, flow cytometry; hits give low values. P32926. AID 588358;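 active = binding more than 3 SD below its plate's average and above zero; inconclusive = below that plate limit but binding exactly zero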;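 also: hits lower antibody fragment binding to DSG3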
The depositor's hits bear a star. Compounds with a hit are over-represented: about 1.8% of the library has one in this group of screens. Rule as the data show it, unless noted: active = inhibition above about 50%; inactive = the rest.

For Cc1cc(=O)n2nc(N3CCCC(C(=O)NCc4ccccc4Br)C3)sc2n1 (centres undefined) the results were GRK2 inh 0, LANA-H2B inh 2, HDAC3 inhib 2, VLA-4 inh 12 and DSG3 Ab inh 103.
`O=C(COC(=O)c1ccc(Cl)cc1[N+](=O)[O-])NC(=O)c1ccccc1` gave GRK2 inh 0, LANA-H2B inh 1, HDAC3 inhib 1, VLA-4 inh 14 and DSG3 Ab inh 49*.
Screening CC(C)c1ccc(N(CC(=O)NC2CCCCC2)C(=O)CNC(=O)c2ccco2)cc1 returned GRK2 inh 0, LANA-H2B inh 39*, HDAC3 inhib -5, VLA-4 inh -6 and DSG3 Ab inh 111.
`CC(C(=O)Nc1ccccc1)N1CCN(C(=O)c2ccco2)CC1` (centres undefined) gave GRK2 inh 0, LANA-H2B inh 68*, HDAC3 inhib -1, VLA-4 inh 12 and DSG3 Ab inh 102.
Screening C[C@H](CO)N1C[C@H](C)[C@@H](CN(C)C(=O)Nc2ccc(C(F)(F)F)cc2)Oc2ccc(NC(=O)Nc3ccc(C(F)(F)F)cc3)cc2C1=O returned GRK2 inh 0, LANA-H2B inh -2, HDAC3 inhib 35*, VLA-4 inh 8 and DSG3 Ab inh 102.
Screening Cc1cnc(NC(=O)c2ccc(-c3nc4ccccc4s3)o2)s1 returned PKD1 inh 3, GRK2 inh 2, LANA-H2B inh 29*, HDAC3 inhib 6, VLA-4 inh 2 and DSG3 Ab inh 105.
For O=C(CCCN1C(=O)/C(=C\c2cccs2)SC1=S)Nc1ccc(O)cc1C(=O)O the results were GRK2 inh 0, LANA-H2B inh -1, HDAC3 inhib 6 and VLA-4 inh 11.
`CCOC(=O)C1=C(O)/C(=C/c2ccc(-c3ccccc3C(=O)O)o2)SC1=Nc1ccc(C)cc1` gave DSG3 Ab inh 71*.
Cc1sc2ncn(CC(=O)NCCCN3CCC(C)CC3)c(=O)c2c1S(=O)(=O)N1CCC(C)CC1 was read as GRK2 inh 0, LANA-H2B inh 1, HDAC3 inhib -7 and VLA-4 inh -4.
`Cc1cc(Br)cn2cc(C(=O)O)nc12` gave PKD1 inh 2, GRK2 inh 1, LANA-H2B inh -2, HDAC3 inhib -1, VLA-4 inh 2 and DSG3 Ab inh 96.
For O=C(NCc1cccs1)Nc1cccc(Cl)c1 the results were PKD1 inh 1, GRK2 inh 3, LANA-H2B inh 3, HDAC3 inhib 5, VLA-4 inh 8 and DSG3 Ab inh 9.4*.
For CCOc1ccc(N(C(=O)c2cnsn2)C(C(=O)NC2CCCCC2)c2ccncc2)cc1 (centres undefined) the results were PKD1 inh -1, GRK2 inh 0, LANA-H2B inh -1, HDAC3 inhib 0, VLA-4 inh -2 and DSG3 Ab inh 106.
For COCCNC(=O)CN(Cc1ccc2c(c1)OCO2)C(=O)CCC(=O)Nc1nccs1 the results were PKD1 inh 3, GRK2 inh 1, LANA-H2B inh 18*, HDAC3 inhib -1, VLA-4 inh -7 and DSG3 Ab inh 103.
COc1ccc(N(C(=O)c2ccncc2)S(=O)(=O)c2cccc([N+](=O)[O-])c2)cc1 was read as GRK2 inh 0, LANA-H2B inh -4, HDAC3 inhib 0, VLA-4 inh 4 and DSG3 Ab inh 107.
`CC(NC1CCCCC1)C(=O)NN=C(c1ccccc1)c1ccccc1` (centres undefined) gave PKD1 inh 6, GRK2 inh 0, LANA-H2B inh 130*, HDAC3 inhib 0, VLA-4 inh -8 and DSG3 Ab inh 103.
Cn1c(=O)oc2cc(S(=O)(=O)N3CCC(C(=O)NCC4COc5ccccc5O4)CC3)ccc21 (centres undefined) was read as PKD1 inh -23, GRK2 inh 0, LANA-H2B inh 2, HDAC3 inhib 8, VLA-4 inh 14 and DSG3 Ab inh -15*.
Cc1ccc(C(=O)O/N=C(\N)c2cccc([N+](=O)[O-])c2)cc1 was read as PKD1 inh 6, GRK2 inh 0, LANA-H2B inh -2, HDAC3 inhib 6, VLA-4 inh 10 and DSG3 Ab inh 93.
CCn1c(CSc2nnc3ccccn23)nc2cc(C(=O)O)ccc21 was read as PKD1 inh -3, GRK2 inh 0, LANA-H2B inh -1, HDAC3 inhib 0, VLA-4 inh -6 and DSG3 Ab inh 36*.
For CCOC(=O)c1nnn(-c2nonc2NC(C)=O)c1C the results were PKD1 inh -2, GRK2 inh 4, LANA-H2B inh -2, HDAC3 inhib 2, VLA-4 inh 2 and DSG3 Ab inh 52*.
Screening O=C(CN1C(=O)NC2(CCCCC2)C1=O)Nc1cccc(Cl)c1Cl returned GRK2 inh 0, LANA-H2B inh 1, HDAC3 inhib 6, VLA-4 inh 6 and DSG3 Ab inh 100.
For COc1ccc(-c2c(-c3cc(OC)cc(OC)c3)n(C)c3ccc(Br)cc23)cc1 the results were GRK2 inh 2, LANA-H2B inh 0, HDAC3 inhib -7, VLA-4 inh 0 and DSG3 Ab inh 101.
COc1ccc(-c2nc(CS(=O)(=O)CC(=O)NCc3ccc4c(c3)OCO4)c(C)o2)cc1 was read as GRK2 inh 0, LANA-H2B inh -1, HDAC3 inhib 0, VLA-4 inh 0 and DSG3 Ab inh 101.
For NS(=O)(=O)c1ccc(Sc2ccc3c(c2)CCC3)nc1 the results were GRK2 inh 0, LANA-H2B inh 5, HDAC3 inhib 6, VLA-4 inh 1 and DSG3 Ab inh inconclusive.
For O=C(CSc1cc(Cl)ccc1Cl)Nc1ccc(N2CCOCC2)cc1 the results were GRK2 inh 0, LANA-H2B inh 4, HDAC3 inhib 2 and VLA-4 inh 16.
Screening CC(=O)c1ccccc1N(C(=O)c1ccco1)C(C(=O)NC1CCCC1)c1ccc(N2CCOCC2)cc1 (centres undefined) returned PKD1 inh 1, GRK2 inh 0, LANA-H2B inh -2, HDAC3 inhib -1, VLA-4 inh 2 and DSG3 Ab inh 113.
CCOC(=O)c1c(C)nc2sc3c(=O)n(-c4ccc(C(C)=O)cc4)cnc3c2c1-c1ccc(Cl)cc1 was read as PKD1 inh 4, GRK2 inh 3, LANA-H2B inh -1, HDAC3 inhib -1, VLA-4 inh 10 and DSG3 Ab inh 91.
CCCCCCCCOC(=O)CCc1c(C)[nH]c(=S)[nH]c1=O was read as PKD1 inh 2, GRK2 inh 1, LANA-H2B inh -2, HDAC3 inhib -5, VLA-4 inh -8 and DSG3 Ab inh 11*.
For Cc1ccc(NC(=O)c2cc(N3C(=O)C=CC3=O)ccc2Cl)cc1C the results were PKD1 inh -1, GRK2 inh 6, LANA-H2B inh 1, HDAC3 inhib inconclusive, VLA-4 inh 33 and DSG3 Ab inh 89*.
For O=C(/C=C/c1ccccc1)OCC(=O)c1ccc[nH]1 the results were GRK2 inh 0, LANA-H2B inh -1, HDAC3 inhib -2, VLA-4 inh 7 and DSG3 Ab inh 102.
COc1cnc(-c2ccccn2)nc1Sc1ccc(F)cc1 was read as PKD1 inh 4, GRK2 inh 0, LANA-H2B inh -1, HDAC3 inhib -5, VLA-4 inh 0 and DSG3 Ab inh 105.
